Assay results as given in PubChem BioAssay AID1159580 (chemical genetic matrix, 2015).
The campaign covered roughly 5,500 compounds. About 2,000 (36%) were called active. About 18% were inconclusive and are not listed. Cut-off read from the data, not from the text of the source: active = normalized growth mostly below about 0.91 (no sharp cut-off); inconclusive = no clear call, values can overlap the other calls; inactive = mostly above about 0.92. The list shows a part of the results.

Assay: chemical genetic growth profiling, strain panel (AID 1159580);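 note: tested at 20 µM; growth read once vehicle control cultures reached saturation at 30 °C; 1 = growth at the plate median or of vehicle wells; lower values mean less growth of the strain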
Conditions: growth OD

Measured: normalized growth

CC(=O)Nc1ccc(S(=O)(=O)NC2Cc3ccccc3C2)cc1
inactive: S. cerevisiae deletion strains, locus YAL013W, strain DEP1, stronger effect = lower value 1.01 | S. cerevisiae deletion strains, locus YBR229C, strain ROT2, stronger effect = lower value 1.01 | S. cerevisiae deletion strains, locus YDL101C, strain DUN1, stronger effect = lower value 0.98 | S. cerevisiae deletion strains, locus YDR150W, strain NUM1, stronger effect = lower value 0.949 | S. cerevisiae deletion strains, locus YEL061C, strain CIN8, stronger effect = lower value 1.01 | S. cerevisiae deletion strains, locus YGR078C, strain PAC10, stronger effect = lower value 1 | S. cerevisiae deletion strains, locus YHR030C, strain SLT2, stronger effect = lower value 1.06 | S. cerevisiae deletion strains, locus YHR087W, strain rtc3, stronger effect = lower value 1 | S. cerevisiae deletion strains, locus YJR043C, strain POL32, stronger effect = lower value 1 | S. cerevisiae deletion strains, locus YJR075W, strain HOC1, stronger effect = lower value 0.996 | S. cerevisiae deletion strains, locus YKL190W, strain CNB1, stronger effect = lower value 1.01 | S. cerevisiae deletion strains, locus YLR039C, strain RIC1, stronger effect = lower value 1.04 | S. cerevisiae deletion strains, locus YLR058C, strain SHM2 (second series), stronger effect = lower value 1.01 | S. cerevisiae deletion strains, locus YLR085C, strain ARP6, stronger effect = lower value 1.05 | S. cerevisiae deletion strains, locus YLR262C, strain YPT6, stronger effect = lower value 1.03 | S. cerevisiae deletion strains, locus YML094W, strain GIM5, stronger effect = lower value 1.02 | S. cerevisiae deletion strains, locus YMR219W, strain ESC1, stronger effect = lower value 1.01 | S. cerevisiae deletion strains, locus YMR263W, strain SAP30, stronger effect = lower value 0.994 | S. cerevisiae deletion strains, locus YNL153C, strain GIM3, stronger effect = lower value 1.02 | S. cerevisiae deletion strains, locus YNL298W, strain CLA4 (second series), stronger effect = lower value 1.04 | S. cerevisiae deletion strains, locus YNL322C, strain KRE1, stronger effect = lower value 1.01 | S. cerevisiae deletion strains, locus YNR030W, strain Alg12, stronger effect = lower value 1.03 | S. cerevisiae deletion strains, locus YOL006C, strain TOP1, stronger effect = lower value 1.08 | S. cerevisiae deletion strains, locus YPL055C, strain LGE1, stronger effect = lower value 0.966 | S. cerevisiae deletion strains, locus YPL241C, strain CIN2, stronger effect = lower value 1.02 | S. cerevisiae deletion strains, locus YPR135W, strain CTF4, stronger effect = lower value 1.02 | S. cerevisiae strains, strain wild type, stronger effect = lower value 1.01
